Experimental data taken from PubChem BioAssay.
Where “and” joins values, the source holds several entries; their conditions need not be identical. Equal entries are not always repeated. Results filed as inconclusive are left out. Calls of active or inactive are those of the source. Unless noted, no stated cut-off is given here; in the data, active means inhibition above about 80%; inactive means the rest.

Key:
[1] = circadian clock period modulators, cell-based, LOPAC library, luminescence reporter (AID 2774; call rule not given here;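 further: values are relative to mean of DMSO wells on each plate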); details: circadian reporter cells, at 7 µM, actives lie on both sides
[2] = liver-stage malaria parasite growth inhibition, primary screen, cell-based, HepG2, luciferase luminescence, HepG2 viability (AID 624349; in the data active means parasite load remaining mostly below about 12%, no sharp cut-off; inactive means mostly above about 10%;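 further: 100% = mean of DMSO negative control wells on the same plate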); details: P. berghei liver stage in HepG2, luciferase luminescence, concentration not given here; parasite load remaining: stronger effect = lower value; viability: measured here: HepG2 viability without parasites
[3] = growth inhibition of DIPG glioma cells, dose response, cell-based, SU-DIPG-XIII, MIPE5.0, CellTiter-Glo, qHTS (AID 1347064; cut-off not given, nearly all actives have AC50 up to about 23 µM;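 on AC50: cells exposed to compound for 48 hours before the viability read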); details: SU-DIPG-XIII viability, CellTiter-Glo ATP luminescence
[4] = target: ATP-dependent translocase ABCB1 (Homo sapiens) (UniProt P08183); assay: MDR1 (ABCB1) efflux transporter inhibition, cell-based (AID 377; in the data active means fluorescence slope change above about 50%); details: MDR1-expressing cells, fluorescent substrate accumulation slope; stronger effect = higher value; concentration not given here
[5] = modifiers of HSF1 nuclear foci, imaging, Selleck Cancer Library (AID 1347162; in the data active means plate-normalised HSF1 focus index below about 0.46); details: human cells, at 10 µM; SSMD: measured here: HSF1 foci SSMD mean; cell count: measured here: cell number; plate-normalised HSF1 focus index: stronger effect = lower value
[6] = test system: Neuropilin-2 / VEGF-C interaction (human); assay: inhibitors of NRP2–VEGF-C binding, biochemical, microplate binding format, z-score (AID 743281; call rule not given here); details: microplate NRP2/VEGF-C binding assay; stronger effect = lower value
[7] = CRL2098 osteosarcoma cell growth inhibition, synergistic combos for chromothripsis tumors, BGB or cisplatin IC20 combos (AID 1671454); details: CRL2098 osteosarcoma cells, drug combinations, stronger effect = higher value;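 further: cells exposed for 96 h before readout; 0% = vehicle DMSO and 100% = killing by high DMSO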
[8] = HD-MB03 medulloblastoma cell growth inhibition, synergistic combos for chromothripsis tumors, BGB or cisplatin IC20 combos (AID 1671455; in the data active means inhibition above about 83%;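 further: 0% = vehicle DMSO and 100% = high DMSO as cytotoxic control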); details: HD-MB03 medulloblastoma cells, stronger effect = higher value
[9] = UWB1.289 ovarian carcinoma cell growth inhibition, synergistic combos for chromothripsis tumors, BGB or cisplatin combos (AID 1671456); details: UWB1.289 ovarian carcinoma cells, stronger effect = higher value;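 further: cells exposed to compound for four days; 0% = vehicle DMSO and 100% = killing by high DMSO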
[10] = LFS_MB_2R medulloblastoma cell growth inhibition, synergistic combos for chromothripsis tumors, cisplatin combos (AID 1671457); details: LFS_MB_2R medulloblastoma cells, stronger effect = higher value;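 further: cells exposed to compound for four days before readout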
[11] = UWB1.289_BRCA1 ovarian cancer growth, cell-based, BGB or cisplatin combinations (AID 1671459); details: UWB1.289 BRCA1 ovarian carcinoma, drug combinations, stronger effect = higher value
[12] = human astrocyte viability loss, single and combined drugs, cytotoxicity control for chromothriptic childhood tumor combination screen, cell-based, BGB or cisplatin IC20 combos (AID 1671460); details: Human astrocytes, drug combinations, stronger effect = higher value;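 further: cells exposed to compounds for 96 hours before viability readout; 0% = vehicle and 100% = killing control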
[13] = measured here: combination with BGB at IC20, at 0.5 µM
[14] = measured here: combination with cisplatin at IC20, at 0.5 µM
[15] = measured here: combo with BGB at IC20, at 0.5 µM
[16] = measured here: combo with cisplatin at IC20, at 0.5 µM
[17] = measured here: inhibition with BGB combination, at 0.05 µM
[18] = measured here: inhibition with cisplatin combination, at 0.05 µM
[19] = measured here: combination with cisplatin, at 0.5 µM
[20] = measured here: combination with cisplatin, at 5 µM
[21] = BGB combination, concentration series, at 5 µM
[22] = cisplatin combination, concentration series, at 5 µM
[23] = measured here: combo with BGB IC20, at 0.5 µM
[24] = measured here: combo with cisplatin IC20, at 0.5 µM

ATP-dependent translocase ABCB1 (Homo sapiens), sequence (P08183 whole entry, looked up): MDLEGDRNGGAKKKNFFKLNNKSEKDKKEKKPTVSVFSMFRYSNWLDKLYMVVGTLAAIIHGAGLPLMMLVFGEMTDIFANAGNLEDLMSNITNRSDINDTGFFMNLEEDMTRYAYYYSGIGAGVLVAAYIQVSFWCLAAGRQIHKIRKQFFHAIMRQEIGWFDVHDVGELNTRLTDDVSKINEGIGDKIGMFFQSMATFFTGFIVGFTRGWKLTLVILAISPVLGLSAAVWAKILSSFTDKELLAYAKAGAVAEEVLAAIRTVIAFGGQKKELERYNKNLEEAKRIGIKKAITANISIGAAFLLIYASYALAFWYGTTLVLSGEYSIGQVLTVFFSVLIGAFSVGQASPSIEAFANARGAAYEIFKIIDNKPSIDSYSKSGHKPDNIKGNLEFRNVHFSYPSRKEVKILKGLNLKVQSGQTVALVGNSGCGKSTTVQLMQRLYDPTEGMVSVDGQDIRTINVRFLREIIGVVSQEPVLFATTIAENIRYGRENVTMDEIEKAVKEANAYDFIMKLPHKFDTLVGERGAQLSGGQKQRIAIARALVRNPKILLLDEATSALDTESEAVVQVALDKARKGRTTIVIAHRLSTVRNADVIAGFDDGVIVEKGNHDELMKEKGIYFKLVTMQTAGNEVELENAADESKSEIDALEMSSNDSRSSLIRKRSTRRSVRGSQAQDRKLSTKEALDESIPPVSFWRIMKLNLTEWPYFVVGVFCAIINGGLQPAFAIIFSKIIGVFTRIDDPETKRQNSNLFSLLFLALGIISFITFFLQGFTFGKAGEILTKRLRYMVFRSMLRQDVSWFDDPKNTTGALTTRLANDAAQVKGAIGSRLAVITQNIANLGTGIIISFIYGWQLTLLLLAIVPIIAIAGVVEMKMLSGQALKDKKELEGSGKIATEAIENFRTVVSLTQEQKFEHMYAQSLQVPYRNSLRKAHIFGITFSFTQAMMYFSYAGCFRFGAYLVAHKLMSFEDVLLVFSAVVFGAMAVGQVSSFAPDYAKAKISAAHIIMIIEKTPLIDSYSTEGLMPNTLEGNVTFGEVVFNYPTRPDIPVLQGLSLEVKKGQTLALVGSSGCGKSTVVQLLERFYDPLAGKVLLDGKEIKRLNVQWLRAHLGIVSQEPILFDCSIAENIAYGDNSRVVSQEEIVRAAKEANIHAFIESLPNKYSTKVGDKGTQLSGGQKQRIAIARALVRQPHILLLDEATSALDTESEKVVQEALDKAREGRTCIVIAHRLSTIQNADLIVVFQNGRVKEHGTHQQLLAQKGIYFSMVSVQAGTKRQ

Q: Which results are given for `O=c1[nH]cnc2[nH]ncc12`?
A: period change [1]: 0.19 h (inactive); parasite load remaining [2]: 54% (inactive) and 101% (inactive) and 124% (inactive); viability [2]: 90.8% and 70.7% and 94.2%; outcome [3]: inactive

Q: For `COc1ccc(OC)c(C(O)CNC(=O)CN)c1` (stereo not drawn), which fluorescence slope change [4] is on record?
A: 79.4% (active)

Q: For `COC1=CC(=O)C[C@@H](C)[C@]12Oc1c(Cl)c(OC)cc(OC)c1C2=O`, which parasite load remaining [2] is on record?
A: 86.5% (inactive) and 55.9% (inactive) and 116% (inactive)

Q: What about the viability [2] of the same compound?
A: 139% and 48% and 184%

Q: For `Nc1ncn([C@@H]2O[C@H](CO)[C@@H](O)[C@H]2O)c(=O)n1`, which period change [1] is on record?
A: 0.105 h (inactive)

Q: What about the parasite load remaining [2] of the same compound?
A: 162% (inactive) and 170% (inactive) and 176% (inactive)

Q: What about the viability [2] of the same compound?
A: 101% and 77.2% and 95%

Q: And the AC50 [3]?
A: 1.66 µM (active)

Q: And the SSMD [5]?
A: 1.14

Q: What about the cell count [5] of the same compound?
A: 7120

Q: And the plate-normalised HSF1 focus index [5]?
A: 1.04 (inactive)

Q: What does the source list for `CN(CCOc1ccc(CC2SC(=O)NC2=O)cc1)c1ccccn1` (stereo not drawn)?
A: viability [2]: 80.3% and 91.8% and 74.9%; z-score [6]: 0.0365 (inactive) and -0.614 (inactive); SSMD [5]: 2.43; cell count [5]: 7680; plate-normalised HSF1 focus index [5]: 1.15 (inactive)

Q: Which period change [1] does the source give for `O=c1[nH]cc(F)c(=O)[nH]1` here?
A: 0.215 h (inactive)

Q: What about the outcome [3] of the same compound?
A: inactive

Q: What about the SSMD [5] of the same compound?
A: 2.14

Q: What about the cell count [5] of the same compound?
A: 7020

Q: What about the plate-normalised HSF1 focus index [5] of the same compound?
A: 1.12 (inactive)

Q: And the inhibition ([7]; at 0.5 µM)?
A: -19.9% (inactive)

Q: What about the inhibition [7, 13] of the same compound?
A: -48.5%

Q: What about the inhibition [7, 14] of the same compound?
A: 13.5%

Q: What about the inhibition ([8]; at 0.5 µM) of the same compound?
A: -10.4% (inactive)

Q: What about the inhibition [8, 15] of the same compound?
A: -12.3%

Q: And the inhibition [8, 16]?
A: -6.42%

Q: What about the inhibition ([9]; at 0.5 µM) of the same compound?
A: 0.81% (inactive)

Q: What about the inhibition [9, 17] of the same compound?
A: -23.6%

Q: What about the inhibition [9, 18] of the same compound?
A: -10.5%

Q: And the inhibition ([10]; at 0.5 µM)?
A: -13.7% (inactive)

Q: And the inhibition [10, 19]?
A: -7.48%

Q: And the inhibition [10, 20]?
A: -1.94%

Q: What about the inhibition [11, 21] of the same compound?
A: 2.42%

Q: What about the inhibition ([11]; at 0.5 µM) of the same compound?
A: -7.71% (inactive)

Q: What about the inhibition [11, 22] of the same compound?
A: 17%

Q: And the inhibition ([12]; at 0.5 µM)?
A: -3.88% (inactive)

Q: And the inhibition [12, 23]?
A: 2.98%

Q: And the inhibition [12, 24]?
A: -4.03%

Q: With `CN(C)CCc1c[nH]c2ccc(C[C@H]3COC(=O)N3)cc12` as the compound, how does the parasite load remaining [2] read?
A: 65.6% (inactive) and 76.6% (inactive) and 61% (inactive)

Q: What about the viability [2] of the same compound?
A: 90.7% and 99.3% and 74.3%

Q: What about the z-score [6] of the same compound?
A: -0.511 (inactive)

Q: What does the source list for `CCc1cccc2c3c([nH]c12)C(CC)(CC(=O)O)OCC3` (stereo not drawn)?
A: fluorescence slope change [4]: 73.7% (active); period change [1]: -0.07 h (inactive)

Q: With `OC(CCN1CCCC1)(c1ccccc1)C1CCCCC1` (stereo not drawn) as the compound, how does the fluorescence slope change [4] read?
A: 70.5% (active)

Q: Which fluorescence slope change [4] does the source give for `Clc1ccc2c(c1)C(N1CCNCC1)=Nc1ccccc1O2` here?
A: 156% (active)

Q: What about the period change [1] of the same compound?
A: 0.105 h (inactive)

Q: What does the source list for `Cc1ccccc1C(OCCN(C)C)c1ccccc1` (stereo not drawn)?
A: fluorescence slope change [4]: 22.7% (inactive); period change [1]: 0.21 h (inactive)

Q: What does the source list for `CN1CCCC(n2nc(Cc3ccc(Cl)cc3)c3ccccc3c2=O)CC1` (stereo not drawn)?
A: parasite load remaining [2]: 30% (inactive) and 46.4% (inactive) and 19.4% (inactive); viability [2]: 75.4% and 180% and 64.4%; z-score [6]: 0.519 (inactive)

Q: Which results are given for `C/C=C/C(=O)N(CC)c1ccccc1C`?
A: z-score [6]: -0.426 (inactive); outcome [3]: inactive

Q: Which fluorescence slope change [4] does the source give for `CCCNCC(O)COc1ccccc1C(=O)CCc1ccccc1` (stereo not drawn) here?
A: 74.2% (active)

Q: And the period change [1]?
A: -0.03 h (inactive)

Q: What about the outcome [3] of the same compound?
A: inactive

Q: For `COc1ccccc1OCC(O)COC(N)=O` (stereo not drawn), which fluorescence slope change [4] is on record?
A: 15.6% (inactive)

Q: What does the source list for `CCn1cc(C(=O)O)c(=O)c2cc(F)c(N3CCN(C)CC3)cc21`?
A: z-score [6]: -1.05 (inactive); inhibition ([7]; at 0.5 µM): -41.2% (inactive) and 7.78% (inactive); inhibition [7, 13]: -48.5% and 10.5%; inhibition [7, 14]: -57.7% and 40.3%; inhibition ([8]; at 0.5 µM): -16.4% (inactive) and 1.14% (inactive); inhibition [8, 15]: -17.4% and 6.49%; inhibition [8, 16]: -24.9% and -8.23%; inhibition ([9]; at 0.5 µM): -8.81% (inactive) and 8.67% (inactive); inhibition [9, 17]: -24.8% and -1.17%; inhibition [9, 18]: -21.6% and 2.48%; inhibition ([10]; at 0.5 µM): -5.46% (inactive) and 1.79% (inactive); inhibition [10, 19]: 3.08% and 3.79%; inhibition [10, 20]: -14.9% and -26.1%; inhibition [11, 21]: -6.71% and 0.813%; inhibition ([11]; at 0.5 µM): -17.9% (inactive) and 5.05% (inactive); inhibition [11, 22]: -12.6% and 1.69%; inhibition ([12]; at 0.5 µM): -3.63% (inactive) and -0.44% (inactive); inhibition [12, 23]: 1.4% and 4.59%; inhibition [12, 24]: -18.3% and 1.72%

Q: What does the source list for `O=S(=O)(O)CCS`?
A: fluorescence slope change [4]: 5.5% (inactive); parasite load remaining [2]: 51.7% (inactive) and 115% (inactive) and 24.6% (inactive); viability [2]: 104% and 70.5% and 96.3%; outcome [3]: inactive

Q: What does the source list for `CC(C)(C)NCC(O)COc1cccc2c1C[C@H](O)[C@H](O)C2` (stereo partly drawn)?
A: fluorescence slope change [4]: 55.3% (active); parasite load remaining [2]: 69.2% (inactive) and 72.2% (inactive) and 65.4% (inactive); viability [2]: 124% and 85.6% and 141%

Q: For `N[C@@H](C(=O)N[C@@H]1C(=O)N2C(C(=O)O)=C(Cl)CS[C@H]12)c1ccccc1`, which z-score [6] is on record?
A: -0.232 (inactive)

Q: Which fluorescence slope change [4] does the source give for `c1ccc2[nH]c(-c3cscn3)nc2c1` here?
A: 17.8% (inactive)

Q: Which results are given for `Cc1ccc(-c2cc(C(F)(F)F)nn2-c2ccc(S(N)(=O)=O)cc2)cc1`?
A: AC50 [3]: 18.6 µM (active); SSMD [5]: -12.9; cell count [5]: 5490; plate-normalised HSF1 focus index [5]: 0.546 (inactive)

Q: Which fluorescence slope change [4] does the source give for `Cn1cnc([N+](=O)[O-])c1Sc1ncnc2nc[nH]c12` here?
A: 53.6% (active)

Q: And the period change [1]?
A: 0.485 h (inactive)

Q: What about the inhibition ([7]; at 0.5 µM) of the same compound?
A: -39.2% (inactive) and -50.5% (inactive)

Q: And the inhibition [7, 13]?
A: -37.7% and -16.5%

Q: What about the inhibition [7, 14] of the same compound?
A: -43.1% and -68.9%

Q: What about the inhibition ([8]; at 0.5 µM) of the same compound?
A: -1.96% (inactive) and 2.76% (inactive)

Q: What about the inhibition [8, 15] of the same compound?
A: -3.82% and 4.08%

Q: And the inhibition [8, 16]?
A: -5.61% and 15.3%

Q: What about the inhibition ([9]; at 0.5 µM) of the same compound?
A: 39.3% (inactive) and 42.9% (inactive)

Q: What about the inhibition [9, 17] of the same compound?
A: -15.3% and -18.7%

Q: And the inhibition [9, 18]?
A: -7.01% and -1.15%

Q: And the inhibition ([10]; at 0.5 µM)?
A: -16.6% (inactive) and -22.7% (inactive)

Q: And the inhibition [10, 19]?
A: -17.1% and -11.6%

Q: What about the inhibition [10, 20] of the same compound?
A: -20.9% and -25.4%

Q: And the inhibition [11, 21]?
A: 90.9% and 88.9%

Q: What about the inhibition ([11]; at 0.5 µM) of the same compound?
A: 37.4% (inactive) and 50.2% (inactive)

Q: What about the inhibition [11, 22] of the same compound?
A: 96.5% and 101%

Q: And the inhibition ([12]; at 0.5 µM)?
A: -1.25% (inactive) and 13.6% (inactive)

Q: What about the inhibition [12, 23] of the same compound?
A: 5.14% and 24.1%

Q: And the inhibition [12, 24]?
A: -7.22% and 6.12%
